Data as given in article PMC11006913.
Where a chain is given by its changes, count along the chain named.

What was measured:
Assay in all cases: PBM; 200 nM protein, PBS
Details in all cases: dsDNA, one strand shown
NKX2-4 [1] = target: T1, NKX2-4 (Homo sapiens, UniProt Q9H2Z4 175-261, P217L)
T1 sequence: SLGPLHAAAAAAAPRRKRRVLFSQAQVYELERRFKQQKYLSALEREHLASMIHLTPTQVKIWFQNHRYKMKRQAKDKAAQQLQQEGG

NKX2-4 [2] = target: T2, NKX2-4 (Homo sapiens, UniProt Q9H2Z4 175-261, T231S)
T2 sequence: T1 sequence with L43P, T57S

NKX2-4 [3] = target: T3, NKX2-4 (Homo sapiens, UniProt Q9H2Z4 175-261)
T3 sequence: T1 sequence with L43P

NKX2-4 [4] = target: T4, NKX2-4 (Homo sapiens, UniProt Q9H2Z4 175-261, R246Q)
T4 sequence: T1 sequence with L43P, R72Q

Row | Sequence | binding signal (NKX2-4 [1]) | binding signal (NKX2-4 [2]) | binding signal (NKX2-4 [3]) | binding signal (NKX2-4 [4])
1 | ATCGGAGC | 9.93 upbm affinity estimate (log intensity, higher = more binding, comparable within an allelic series) | 9.93 upbm affinity estimate (log intensity, higher = more binding, comparable within an allelic series) | 9.9 upbm affinity estimate (log intensity, higher = more binding, comparable within an allelic series) | 10 upbm affinity estimate (log intensity, higher = more binding, comparable within an allelic series)
2 | CTCAAGCA | 11.8 upbm affinity estimate (log intensity, higher = more binding, comparable within an allelic series) | 12.1 upbm affinity estimate (log intensity, higher = more binding, comparable within an allelic series) | 11.8 upbm affinity estimate (log intensity, higher = more binding, comparable within an allelic series) | 12.2 upbm affinity estimate (log intensity, higher = more binding, comparable within an allelic series)
3 | CCGAGACG | 9.51 upbm affinity estimate (log intensity, higher = more binding, comparable within an allelic series) | 9.47 upbm affinity estimate (log intensity, higher = more binding, comparable within an allelic series) | 9.47 upbm affinity estimate (log intensity, higher = more binding, comparable within an allelic series) | 9.44 upbm affinity estimate (log intensity, higher = more binding, comparable within an allelic series)
4 | AGGCAGCC | 9.69 upbm affinity estimate (log intensity, higher = more binding, comparable within an allelic series) | 9.68 upbm affinity estimate (log intensity, higher = more binding, comparable within an allelic series) | 9.68 upbm affinity estimate (log intensity, higher = more binding, comparable within an allelic series) | 9.7 upbm affinity estimate (log intensity, higher = more binding, comparable within an allelic series)
5 | TCATCGAA | 11.4 upbm affinity estimate (log intensity, higher = more binding, comparable within an allelic series) | 11.5 upbm affinity estimate (log intensity, higher = more binding, comparable within an allelic series) | 11.2 upbm affinity estimate (log intensity, higher = more binding, comparable within an allelic series) | 11.5 upbm affinity estimate (log intensity, higher = more binding, comparable within an allelic series)
6 | ACCTGCAG | 9.74 upbm affinity estimate (log intensity, higher = more binding, comparable within an allelic series) | 9.82 upbm affinity estimate (log intensity, higher = more binding, comparable within an allelic series) | 9.68 upbm affinity estimate (log intensity, higher = more binding, comparable within an allelic series) | 9.76 upbm affinity estimate (log intensity, higher = more binding, comparable within an allelic series)
7 | TCCGGACA | 9.56 upbm affinity estimate (log intensity, higher = more binding, comparable within an allelic series) | 9.6 upbm affinity estimate (log intensity, higher = more binding, comparable within an allelic series) | 9.6 upbm affinity estimate (log intensity, higher = more binding, comparable within an allelic series) | 9.66 upbm affinity estimate (log intensity, higher = more binding, comparable within an allelic series)
8 | AAGAGGGG | 11.9 upbm affinity estimate (log intensity, higher = more binding, comparable within an allelic series) | 12.2 upbm affinity estimate (log intensity, higher = more binding, comparable within an allelic series) | 11.8 upbm affinity estimate (log intensity, higher = more binding, comparable within an allelic series) | 12.1 upbm affinity estimate (log intensity, higher = more binding, comparable within an allelic series)
9 | AAAATGCG | 9.82 upbm affinity estimate (log intensity, higher = more binding, comparable within an allelic series) | 9.83 upbm affinity estimate (log intensity, higher = more binding, comparable within an allelic series) | 9.74 upbm affinity estimate (log intensity, higher = more binding, comparable within an allelic series) | 9.92 upbm affinity estimate (log intensity, higher = more binding, comparable within an allelic series)
10 | ACGGCGAC | 9.81 upbm affinity estimate (log intensity, higher = more binding, comparable within an allelic series) | 9.82 upbm affinity estimate (log intensity, higher = more binding, comparable within an allelic series) | 9.78 upbm affinity estimate (log intensity, higher = more binding, comparable within an allelic series) | 9.81 upbm affinity estimate (log intensity, higher = more binding, comparable within an allelic series)
11 | AGTGGTTC | 11.8 upbm affinity estimate (log intensity, higher = more binding, comparable within an allelic series) | 12 upbm affinity estimate (log intensity, higher = more binding, comparable within an allelic series) | 11.8 upbm affinity estimate (log intensity, higher = more binding, comparable within an allelic series) | 12.1 upbm affinity estimate (log intensity, higher = more binding, comparable within an allelic series)
12 | ACGGCCCG | 9.61 upbm affinity estimate (log intensity, higher = more binding, comparable within an allelic series) | 9.59 upbm affinity estimate (log intensity, higher = more binding, comparable within an allelic series) | 9.62 upbm affinity estimate (log intensity, higher = more binding, comparable within an allelic series) | 9.64 upbm affinity estimate (log intensity, higher = more binding, comparable within an allelic series)
